# Screening results deposited in PubChem BioAssay by National Center for Advancing Translational Sciences (NCATS).
# Cruzain inh noDet: blocks cruzain activity in detergent-free assay | P25779 | purified cruzain, Z-FR-AMC fluorescence, no detergent | Potency, µM, most hits filed as inhibitors | hit rate 2.3% among 200,000; also: nearly all actives have a fitted effect of over 40% in size
# Target sequence (P25779 123-467 limits assumed): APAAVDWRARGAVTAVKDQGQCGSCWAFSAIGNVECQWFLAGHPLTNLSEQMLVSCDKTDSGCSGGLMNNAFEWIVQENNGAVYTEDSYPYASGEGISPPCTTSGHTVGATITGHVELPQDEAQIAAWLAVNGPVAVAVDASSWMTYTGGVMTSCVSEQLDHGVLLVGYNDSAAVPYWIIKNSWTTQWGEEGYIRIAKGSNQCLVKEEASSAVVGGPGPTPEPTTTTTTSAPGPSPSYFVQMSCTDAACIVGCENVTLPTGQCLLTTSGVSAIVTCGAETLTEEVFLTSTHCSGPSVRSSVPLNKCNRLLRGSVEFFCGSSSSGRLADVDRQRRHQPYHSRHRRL
#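 Purified cruzain at 1.5 nM, pre-incubated 15 min with compound at room temperature in 100 mM sodium acetate pH 5.5, 5 mM DTT, 0.00005% Triton X-100. Reaction started with 2 uM Z-FR-AMC; AMC fluorescence increase over 60 s gives rate.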
# Cruzain inh Det: inhibitors of Trypanosoma cruzi cruzain with detergent; P25779; purified cruzain, Z-FR-AMC fluorescence, 0.01% Triton; Potency, µM, hits mostly inhibitors; hit rate 0.43% among 200,000; AID 1478; also: nearly all actives have a fitted effect of over 40% in size
#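 15 min RT preincubation of 1.5 nM cruzain with compound, then 2 uM Z-FR-AMC added; kinetic AMC fluorescence, 60 s delta. Triton X-100 0.01%, pH 5.5.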
# Hits are given with their value; . = inactive; ? = inconclusive. An excerpt weighted towards active compounds, which were near 2.5% of everything screened. Calls follow the shape of the dose curve; as a rule, active = well fitted curve in the direction sought with a large enough effect; inconclusive = small, poorly fitted or top-dose-only effect, or another doubt; inactive = no such curve, though single readings can be large; an effect the other way counts as inactive or inconclusive.
SMILES,Cruzain inh noDet,Cruzain inh Det
O=C(COc1ccccc1)NCc1ccc2c(c1)CCN2C(=O)c1ccc(Cl)cc1,.,.
Cn1c(SCC(=O)Nc2ccccc2)nnc1-c1ccccc1,.,.
Cc1csc(NC(=O)CSc2nnc(C)n2Cc2ccco2)n1,.,.
CCOc1ccccc1CNC(=O)c1cc2c(=O)n(Cc3cccnc3)ccc2nc1C,.,.
CCOc1ccc(CCNC(=O)c2ccc3c(c2)c(C)c(C)n3Cc2ccccc2)cc1OCC,?,.
O=C(COC(=O)CNC(=O)c1ccccc1Cl)Nc1ncc(C(F)(F)F)cc1Cl,1.3µM,1.6µM
COc1cc(C(=O)Nc2nnc(S(=O)(=O)N(C)c3ccccc3)s2)cc(OC)c1OC,.,.
COc1cccc(NC(=S)NCCC(c2ccccc2)c2ccccc2)c1,.,.
Cc1coc2cc3oc(=O)c(CCC(=O)NCc4ccc(Cl)cc4)c(C)c3cc12,.,.
CCCC(C)C(=O)Nc1nc(C)c(-c2csc(Nc3cc(Cl)ccc3C)n2)s1 (centres undefined),13µM,.
CCCn1c(=O)n(-c2cc(Cl)c(OC)cc2OC)c(=O)c2c3c(sc21)CN(C(C)=O)CC3,?,.
O=S(=O)(c1ccc(Br)cc1)c1nnn2c1nc(NCc1cccs1)c1sccc12,.,.
COc1ccc(C(=O)COc2ccc(NC(C)=O)cc2)cc1,.,.
Cc1ccc(C)c(NC(=O)N2CC=C(c3c[nH]c4ccccc34)CC2)c1,.,.
O=C(COc1ccc2oc(-c3ccccc3)cc(=O)c2c1)Nc1ccccc1,32µM,.
CN(C)c1ccc(C(=S)N2CCCCCC2)cc1,6.3µM,14µM
C1=C(CCNc2ncnc3c2[nH]c2ccccc23)CCCC1,.,.
CCOc1ccc(C(=O)NC(=S)Nc2ccccc2N2CCOCC2)cc1Br,16µM,.
CCn1nnc2cc(C(=O)Nc3cccc(C)c3C)ccc21,.,.
Nc1nc(Nc2ccc(Cl)cc2)nc2ccccc12,10µM,28µM
COc1cc(NC(=O)c2ccccc2)ccc1NC(=O)c1cc2ccccc2o1,.,.
Cc1ccc(C2=Nc3ccccc3N(CC(=O)NCc3ccccc3Cl)C(=O)C2)cc1C,25.1µM,.
COc1ccc(Cl)cc1NC(=O)c1cc2c(s1)-c1ccccc1OC2,.,.
O=[N+]([O-])c1cccc(-c2ccc(C(=S)N3CCN(c4ccc(F)cc4)CC3)o2)c1,25µM,.
Cc1ccc(C(=O)Nc2ccc(C(=O)/C=C/c3cccs3)cc2)cc1,25.1µM,.
SMILES,Cruzain inh noDet,Cruzain inh Det
Cc1nn(-c2ccccc2Cl)c(Cl)c1/C=N/Nc1nc2ccccc2s1,12.6µM,.
Cc1sc(N/N=C/C=C/c2ccccc2)nc1-c1ccccc1,7.9µM,.
Cc1nn(C)c2c1c(C(F)(F)F)cc(=O)n2C(C)C(=O)Nc1ccccc1F (centres undefined),?,.
CCOC(=O)CNCCC(=O)c1ccc(Br)cc1,10µM,25.1µM
Cc1ccc(NC(=O)c2ccc(OC(=O)c3cc4ccccc4o3)cc2)cc1,7.9µM,.
Cc1cccc(CSc2cn(CC(=O)N3CCCC3)c3ccccc23)c1,?,.
O=C(Cn1cnc2c(cnn2-c2ccc(F)cc2)c1=O)NCC1CCCO1 (centres undefined),.,.
O=C(NCc1ccc(F)cc1)c1cc2c(s1)-c1ccccc1SC2,?,.
Cc1ccc(CNC(=O)c2ccc(Nc3nc4ccccc4n4nnnc34)cc2)cc1,.,.
Cc1nc(-c2cccc(NC(=O)Nc3ccc([N+](=O)[O-])cc3)c2)no1,.,.
O=C(O)[C@@H](O)[C@@H](O)C1[O][Sb][O][C@@H]1CO (some centres undefined),.,.
COc1cccc(C(=O)c2cn(CC(=O)Nc3cccc(C)c3C)c3nc(C)ccc3c2=O)c1,?,.
N[C@H](C(=O)O)[C@H](OCc1ccccc1)C(=O)O,.,.
CCOC(=O)C1=C(C)Nc2sc(C(=O)c3ccc(OC)cc3)c(N)c2C1c1ccc(C(=O)OC)cc1 (centres undefined),31.6µM,.
Cc1nc(N)sc1-c1csc(Nc2ccc(Cl)cn2)n1,16µM,28µM
O=C(NC(=S)Nc1ccccc1N1CCOCC1)c1ccc(-c2cccc(Cl)c2)o1,?,.
c1ccc(Nc2nc(N3CCCC3)nc(N3CCCC3)n2)cc1,.,.
CCOc1ccc(NC(=O)C2CCCN(c3nnc(-n4c(C)ccc4C)s3)C2)cc1 (centres undefined),.,.
Nc1nc(-c2cccc([N+](=O)[O-])c2)cc(-c2cc(-c3cccc([N+](=O)[O-])c3)nc(N)n2)n1,.,.
Cc1c(C)n(Cc2ccccc2)c2ccc(C(=O)NCc3ccco3)cc12,?,.
COCC(=O)N1CCCc2ccccc21,.,.
N=C(C[C@@H](O)COc1ccccc1-c1ccccc1)N1CCCCC1,.,.
CN(C)c1nc(-c2ccc3c(c2)OCO3)nc2ccccc12,.,.
O=C(NCCc1ccccc1)c1cc(-c2ccc(Cl)c(Cl)c2)on1,.,.
COc1ccc(C(=O)c2cn(Cc3cccc(C)c3)c3cc4c(cc3c2=O)OCCO4)cc1OC,?,.
CC1(c2cc([N+](=O)[O-])cc([N+](=O)[O-])c2)CC(C)(C)N(C(=O)c2ccccc2)c2ccccc21 (centres undefined),10µM,.
O=C(CSc1nnnn1-c1ccccc1)Nc1ncc(Cc2ccccc2Cl)s1,.,.
